Screens from PubChem BioAssay.
TDP1 cell CPT = qHTS for Inhibitors of human tyrosyl-DNA phosphodiesterase 1 (TDP1): qHTS in cells in presence of CPT; chicken DT40 Tdp1-/-;hTDP1 cells + 20 nM CPT, ATP luminescence, 48 h; Potency, µM (doses to about 46.2 µM), for the others: at the top dose activity change, negative = growth inhibition, usual class: inhibitors; 12% of 420,000 active; also: potency is read from the fitted curve at half-maximal effect; nearly all actives have a fitted effect of over 55% in size
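Chicken DT40 Tdp1-/- cells stably complemented with human TDP1 were seeded at 400 cells/well in medium containing 20 nM camptothecin, exposed to pin-transferred compounds, and grown at 37 °C for at least 48 hr. Viability was read as ATP luminescence.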
IL1B secr inh = qHTS for Inhibitors of Inflammasome Signaling: IL-1-beta AlphaLISA Primary Screen | THP-1 LPS/ATP IL-1B secretion, AlphaLISA, 16 h; stronger effect = lower value | activity change, % at 57.5 µM | 4.7% of 360,000 active; in the data active = activity change below about -50%; inconclusive = mostly about -30% to -49%
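Secreted IL-1B measured by AlphaLISA bead assay after 16 h compound exposure of THP-1 cells; compounds (final up to 57.5 uM) added 1 h before LPS (250 ng/mL) and ATP (1.25 mM) stimulation; lower signal means less secretion.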
Six1-Eya2 blk = qHTS Assay for Inhibitors of the Six1/Eya2 Interaction; AlphaScreen GST-Six1/His-Eya2 binding, biochemical; stronger effect = lower value; Homeobox protein SIX1 (Homo sapiens) + Protein phosphatase EYA2 (Homo sapiens), …; activity change, % (no concentration beside the values); 0.56% of 360,000 active; in the data active = activity change below about -65%; inconclusive = mostly about -30% to -63%
Target sequence (O00167 whole entry, looked up): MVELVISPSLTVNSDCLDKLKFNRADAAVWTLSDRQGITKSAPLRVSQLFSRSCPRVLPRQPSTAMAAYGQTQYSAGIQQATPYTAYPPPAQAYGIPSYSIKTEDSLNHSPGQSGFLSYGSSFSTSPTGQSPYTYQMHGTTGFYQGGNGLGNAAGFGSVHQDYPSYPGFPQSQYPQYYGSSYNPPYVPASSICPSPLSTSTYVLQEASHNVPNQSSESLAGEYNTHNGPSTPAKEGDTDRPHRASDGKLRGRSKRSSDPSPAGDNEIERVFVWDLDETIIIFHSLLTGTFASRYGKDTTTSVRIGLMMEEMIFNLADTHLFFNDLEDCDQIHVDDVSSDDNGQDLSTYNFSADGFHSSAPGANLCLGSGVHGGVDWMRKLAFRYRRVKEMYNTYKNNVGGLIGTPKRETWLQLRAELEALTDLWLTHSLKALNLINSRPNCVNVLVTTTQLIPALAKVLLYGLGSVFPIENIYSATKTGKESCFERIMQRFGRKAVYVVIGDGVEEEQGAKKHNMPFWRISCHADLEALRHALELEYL
Target sequence (Q15475 whole entry, looked up): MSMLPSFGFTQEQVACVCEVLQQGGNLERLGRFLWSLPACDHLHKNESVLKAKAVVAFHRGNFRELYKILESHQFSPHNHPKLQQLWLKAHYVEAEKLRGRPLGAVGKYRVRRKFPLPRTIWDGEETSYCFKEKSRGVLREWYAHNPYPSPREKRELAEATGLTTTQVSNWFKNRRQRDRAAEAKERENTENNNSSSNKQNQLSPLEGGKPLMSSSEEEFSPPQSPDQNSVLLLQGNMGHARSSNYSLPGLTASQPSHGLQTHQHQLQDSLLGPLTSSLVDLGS
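Homogeneous AlphaScreen proximity assay pairing GST-Six1 with His-tagged Eya2 (added as 5X mix: 250 nM and 500 nM) in 50 mM Tris pH 8.0, 300 mM NaCl, 1 mM TCEP. Glutathione donor and nickel acceptor beads; 1 h, 37 °C, dark.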
CtBP-E1A inh = qHTS Assay for Inhibitors of the CtBP/E1A Interaction | activity change, % (test concentration not listed) | CtBP / adenovirus E1A interaction (AlphaScreen) | AlphaScreen GST-E1A/His-CtBP binding, 1536-well; stronger effect = lower value | 0.49% of 340,000 active; in the data active = activity change below about -65%; inconclusive = mostly about -30% to -63%
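Steps: dispense buffer (Tris pH 8.0, NaCl 300 mM, TCEP 1 mM, BSA, Tween 20); add 5X protein mix (GST-E1A, His-CtBP, 125 nM each); pin 23 nL compound; 2 h at 37 °C, dark; add 5X beads (50 ug/mL); 1 h; read.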
DT40 TDP1 no CPT = qHTS for Inhibitors of human tyrosyl-DNA phosphodiesterase 1 (TDP1): qHTS in cells in absence of CPT | Potency, µM (doses to about 46.2 µM), for inactives: top-dose activity change, negative = growth inhibition, usual class: inhibitors | 15% of 420,000 active | DT40 Tdp1-/- hTDP1 cells, no CPT, ATP luminescence, 48 h; also: potency is read from the fitted curve at half-maximal effect; nearly all actives have a fitted effect of over 55% in size
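Chicken DT40 Tdp1-/- cells stably complemented with human TDP1 were seeded at 400 cells/well with DMSO in place of 20 nM camptothecin. After compound pinning, cells grew at least 48 hr at 37 °C; viability read by CellTiter-Glo luminescence.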
TDP1 block = qHTS Assay for Inhibitors of Tyrosyl-DNA Phosphodiesterase (TDP1). Tyrosyl-DNA phosphodiesterase 1 (Homo sapiens), Q9NUW8. recombinant TDP1, AlphaScreen DNA substrate cleavage. Potency, µM (doses to about 130 µM), for the others: at the top dose activity change, negative = inhibition, usual class: inhibitors. 0.28% of 350,000 active. AID 485290, 2010; also: potency is read from the fitted curve at half-maximal effect; nearly all actives have a fitted effect of over 40% in size
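Enzyme-compound mixtures sat 15 min at room temperature, followed by a 5 min reaction with 15 nM final substrate and 10 min with AlphaScreen beads. Recombinant human Tdp1 was used at 1 nM final.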
Numbers without * were called inactive; i = inactive; ? = inconclusive; / = no result given; [ ] = dose if it differs, or a comment. In the library only some 18% were active in any assay of this set; here they are far more common. Unless noted, calls follow the shape of the dose curve; as a rule, active = well fitted curve in the direction sought with a large enough effect; inconclusive = small, poorly fitted or top-dose-only effect, or another doubt; inactive = no such curve, though single readings can be large; an effect the other way counts as inactive or inconclusive. % is scaled to controls: 0 for no effect and ±100 for the full control effect.

SMILES	TDP1 cell CPT	IL1B secr inh	Six1-Eya2 blk	CtBP-E1A inh	DT40 TDP1 no CPT	TDP1 block
Cc1cc(C)c(S(=O)(=O)NCC(c2cccs2)S(=O)(=O)c2ccccc2)c(C)c1 (centres undefined)	1.16µM*	/	/	/	4.11µM*	0.0%
COc1ccc(NC(=O)c2c(F)cccc2F)cc1S(=O)(=O)Nc1ccc(Br)cc1	-23.7%	-11.5	-5.3	-2.2	-21.6%	-5.6%
Cc1cc(Cl)ccc1OCC(=O)NCCCN1CCOCC1	-3.5%	3.1	4.8	4.3	-9.1%	-3.9%
COc1ccc(C(=O)/C=C2/c3ccccc3CC(C)(C)N2C)cc1OC	?	0.0	-7.2	-8.5	16.4µM*	5.5%
COc1ccc(CCN(Cc2cccs2)S(=O)(=O)c2ccc(S(=O)(=O)N3CCC(C)CC3)cc2)cc1OC	-28.0%	7.3	0.3	-6.5	?	0.0%
COc1ccc(NC(=O)C(C)n2nc(C)c3c(C)n(-c4ccccc4)nc3c2=O)cc1Cl (centres undefined)	-28.4%	/	/	/	?	0.0%
C[C@H]1CN(C2CCCCC2)C(=O)[C@@H]1CC(=O)NCc1ccccc1	?	21.1	6.8	0.4	?	/
COc1cc(C(=O)Nc2ccc(NC(=O)c3ccc(Br)cc3)cc2)cc(OC)c1OC	-1.8%	/	/	/	-3.7%	4.8%[12.3 µM]
CNC(=O)c1c(NC(=O)c2ccc(S(=O)(=O)N3CC(C)OC(C)C3)cc2)sc2c1CCN(C(C)C)C2 (centres undefined)	?	i	-3.6	4.3	?	3.8%
O=C(Nc1ccccc1C(=O)OCc1cc(=O)n2ccsc2n1)c1ccc(Cl)cc1	-12.7%	/	/	/	-7.2%	3.8%
CN(C)c1ccnc2sc(C(N)=O)c(N)c12	1.64µM*	-66.1*	-20.5	-2.5	?	0.0%
O=C(COC(=O)CCCN1C(=O)c2cccc3cccc(c23)C1=O)Nc1ccc(Cl)cc1	12.8%	3.4	-2.0	-13.6	1.8%	-0.6%
O=C(NCCc1ccccc1)c1cc(-c2ccccc2)c(N2CCOCC2)s1	?	?	-4.9	-3.9	16.4µM*	/
OC[C@@H]1CCCN1Cc1cn(-c2ccccc2)nc1-c1ccc2c(c1)OCO2	?	?	-3.3	/	?	2.7%
O=C(CSc1n[nH]c(-c2ccncc2)n1)c1ccccc1	?	2.2	-6.1	15.5	-18.5%	2.8%
CCOC(=O)N1CCN(S(=O)(=O)c2ccc(C(=O)N(CCCN(C)C)c3nc4ccc(CC)cc4s3)cc2)CC1	?	-61.8*	-13.8	-22.7	?	8.7%
Cc1ccc(NS(=O)(=O)c2ccc(OCC(=O)N3CCOCC3)cc2)cc1	-21.7%	24.0	5.1	6.4	-22.8%	3.8%
CCCCC[C@H]1CN(Cc2ccccc2)C(=O)[C@@H]1CC(=O)NCc1ccc(OC)cc1	20.6µM*	-20.3	7.7	2.2	16.4µM*	/
C/C(=N\NC(=S)Nc1c(C)cccc1C)c1ccc(OC(F)F)cc1	10.3µM*	-12.8	-11.3	-3.9	9.2µM*	3.2%
O=C(NCCN1C(=O)S/C(=C\c2ccc(OC(F)F)cc2)C1=O)[C@@H]1CCCN1C(=O)c1cccs1	?	?	0.2	0.7	?	3.0%
COc1ccc(C(=O)CSc2n[nH]c(-c3ccncc3)n2)cc1[N+](=O)[O-]	-4.0%	17.5	?	-26.2	-16.4%	1.1%
Cc1ccc2cc(NC(=O)c3ccc(C(C)(C)C)cc3)ccc2n1	?	-100.6*	-6.6	-1.4	?	/
O=C(c1ccc(Br)o1)N1CCN(c2ccc(F)cc2)CC1	-8.5%	?	0.0	-0.8	-5.4%	8.7%
O=C(O)/C=C/c1coc2ccccc2c1=O	0.1%	18.3	2.3	2.6	28.1%	0.0%
O=C(NCc1cccnc1)C(=O)NCC(c1cccnc1)N1CCN(c2ccc(F)cc2)CC1 (centres undefined)	20.6µM*	/	/	/	18.4µM*	5.2%
SMILES	TDP1 cell CPT	IL1B secr inh	Six1-Eya2 blk	CtBP-E1A inh	DT40 TDP1 no CPT	TDP1 block
CCOC(=O)Cn1c2c(c(=N)c3ccccc31)CCC2	-10.0%	16.5	-9.3	-0.8	-17.9%	5.2%
CCOC(=O)CCC(=O)Nc1cc(S(=O)(=O)N2CCOCC2)ccc1N1CCCCC1	2.5%	5.5	-3.4	-2.3	1.2%	-0.1%
CC(=O)N1c2ccc(S(=O)(=O)NCc3ccc(Cl)cc3)cc2CC1C (centres undefined)	?	/	/	/	23.1µM*	0.0%
CN(CC(=O)Nc1cccc(F)c1)CC(=O)Nc1ccccc1[N+](=O)[O-]	23.1µM*	4.9	17.3	0.2	11.6µM*	-2.6%
CC(C)(C)C(=O)Nc1ccccc1C(=O)NCCC(=O)Nc1ccccc1	-20.7%	3.1	0.8	3.3	-20.9%	0.0%
CCOc1ccc(NC(=O)CN2CCN(CC(=O)Nc3cccc(F)c3)CC2)cc1	?	13.8	-2.7	-3.0	-21.9%	4.3%
COc1ccc(-n2c(=O)c3ccccc3n(Cc3ccc(F)cc3)c2=O)cc1OC	-13.7%	2.3	0.8	0.8	-12.5%	6.8%
Cc1nn(-c2ccc(F)cc2)c2nc(N)c(C#N)c(-c3cccs3)c12	23.1µM*	9.5	7.8	7.5	13µM*	0.0%
CN(C)CCCN(C(=O)COc1ccccc1)c1nc2cc3c(cc2s1)OCO3	8.9%	i	-8.8	-1.4	-29.4%	7.0%
CCc1c(C)nc2ncnn2c1N1CCCC(C(=O)NCCc2ccccc2)C1 (centres undefined)	?	9.3	0.9	7.4	20.6µM*	-3.9%
CS(=O)(=O)N1N=C(c2cccs2)CC1c1ccc(F)cc1 (centres undefined)	-21.0%	2.8	0.8	-18.3	1.4%	/
CCNc1nc2c(c(=O)n(C)c(=O)n2C)n1CCCc1ccccc1	11.6µM*	-9.0	-2.8	2.0	5.8µM*	/
COc1ccc(CNC(=O)C[C@H]2C(=O)N(CCc3ccccc3)C[C@@H]2Cc2ccccc2)cc1	16.4µM*	?	1.1	-1.0	22.4µM*	/
CN1C2CCC1CC(NC(=O)CSCc1ccc(Cl)cc1Cl)C2 (centres undefined)	?	-3.2	-3.1	10.0	?	5.0%
